PubChem BioAssay AID1159580 (chemical genetic matrix, 2015)
About 2,000 (36%) of roughly 5,500 compounds were called active. Roughly 18% stayed inconclusive and do not appear here. Rule as the data show it: active = normalized growth mostly below about 0.91 (no sharp cut-off); inconclusive = no clear call, values can overlap the other calls; inactive = mostly above about 0.92. The list shows a part of the results.

Experiment: chemical genetic growth profiling, strain panel (AID 1159580);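 also: tested at 20 µM; growth read once vehicle control cultures reached saturation at 30 °C; 1 = growth at the plate median or of vehicle wells; lower values mean less growth of the strain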
Settings: growth OD

Measured: normalized growth

Clc1ccc(OCCOc2ccc(Cl)cc2)cc1
inactive: S. cerevisiae deletion strains, locus YAL013W, strain DEP1, stronger effect = lower value 1.01 | S. cerevisiae deletion strains, locus YBR229C, strain ROT2, stronger effect = lower value 0.99 | S. cerevisiae deletion strains, locus YDL101C, strain DUN1, stronger effect = lower value 1.04 | S. cerevisiae deletion strains, locus YDL134C, strain PPH21, stronger effect = lower value 0.996 | S. cerevisiae deletion strains, locus YDR150W, strain NUM1, stronger effect = lower value 1.01 | S. cerevisiae deletion strains, locus YEL061C, strain CIN8, stronger effect = lower value 0.99 | S. cerevisiae deletion strains, locus YGR078C, strain PAC10, stronger effect = lower value 1.02 | S. cerevisiae deletion strains, locus YHR030C, strain SLT2, stronger effect = lower value 0.978 | S. cerevisiae deletion strains, locus YHR087W, strain rtc3, stronger effect = lower value 0.965 | S. cerevisiae deletion strains, locus YJL187C, strain SWE1, stronger effect = lower value 1.02 | S. cerevisiae deletion strains, locus YJR043C, strain POL32, stronger effect = lower value 1.04 | S. cerevisiae deletion strains, locus YJR075W, strain HOC1, stronger effect = lower value 0.998 | S. cerevisiae deletion strains, locus YLR039C, strain RIC1, stronger effect = lower value 1.01 | S. cerevisiae deletion strains, locus YLR058C, strain SHM2 (second series), stronger effect = lower value 1.01 | S. cerevisiae deletion strains, locus YLR085C, strain ARP6, stronger effect = lower value 1.01 | S. cerevisiae deletion strains, locus YLR262C, strain YPT6, stronger effect = lower value 0.95 | S. cerevisiae deletion strains, locus YML094W, strain GIM5, stronger effect = lower value 0.971 | S. cerevisiae deletion strains, locus YMR219W, strain ESC1, stronger effect = lower value 1.02 | S. cerevisiae deletion strains, locus YMR263W, strain SAP30, stronger effect = lower value 1.01 | S. cerevisiae deletion strains, locus YNL128W, strain TEP1, stronger effect = lower value 1.01 | S. cerevisiae deletion strains, locus YNL153C, strain GIM3, stronger effect = lower value 1 | S. cerevisiae deletion strains, locus YNL298W, strain CLA4 (second series), stronger effect = lower value 0.989 | S. cerevisiae deletion strains, locus YNL322C, strain KRE1, stronger effect = lower value 0.998 | S. cerevisiae deletion strains, locus YNR030W, strain Alg12, stronger effect = lower value 0.983 | S. cerevisiae deletion strains, locus YOL006C, strain TOP1, stronger effect = lower value 0.937 | S. cerevisiae deletion strains, locus YPL055C, strain LGE1, stronger effect = lower value 0.975 | S. cerevisiae deletion strains, locus YPL241C, strain CIN2, stronger effect = lower value 0.986 | S. cerevisiae deletion strains, locus YPR135W, strain CTF4, stronger effect = lower value 1.07 | S. cerevisiae strains, strain wild type, stronger effect = lower value 1.01
